Screening data (PubChem)
This is a sample that favours compounds with a hit; in the whole collection about 6.5% have one here.
HT1080 IDH1KD tx: qHTS for induction of synthetic lethality in tumor cells producing 2HG: qHTS for the HT-1080-IDH1KD cell line; HT-1080 IDH1 knockdown viability, ATP luminescence, 48 h; Potency, µM (doses to about 46.1 µM), usual class: cytotoxic; 2% of 360,000 active
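Knockdown cells (IDH1KD HT-1080) received compounds 2 h after plating at 750 cells/well and were kept 48 h at 37 °C in 5% FBS RPMI. A CellTiter-Glo luminescence read gave % activity for curve fitting.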
HT1080-NT tox: qHTS for induction of synthetic lethality in tumor cells producing 2HG: qHTS for the HT-1080-NT fibrosarcoma cell line; HT-1080-NT fibrosarcoma viability, CellTiter-Glo ATP luminescence, 48 h; Potency, µM (highest dose often 46.1 µM), actives largely listed as cytotoxic; 1.6% of 360,000 active;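 note: NT is the 2HG producing partner of a matched IDH1 knockdown line; nearly all actives have a fitted effect of over 55% in size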
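A 48-hour cytotoxicity screen used HT-1080-NT cells plated 2 hours before compound delivery. ATP-based CellTiter-Glo luminescence measured viability, normalized to DMSO and no-cell controls.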
IL-1B inflam inh: qHTS for Inhibitors of Inflammasome Signaling: IL-1-beta AlphaLISA Primary Screen. THP-1 LPS/ATP IL-1B secretion, AlphaLISA, 16 h; hits give low values. activity change, % at 57.5 µM. 4.7% of 360,000 active; in the data active = activity change below about -50%; inconclusive = mostly about -30% to -49%
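THP-1 cells pretreated 1 hr with compounds (up to 57.5 uM final), then stimulated with LPS (250 ng/mL final) plus ATP (1.25 mM final); secreted IL-1B measured by AlphaLISA after 16 hr, decreased signal indicating inhibition.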
Giardia killer: Small Molecules that selectively kill Giardia lamblia: qHTS; activity change, % at 7.66 µM, hits read low; 0.15% of 340,000 active; Giardia lamblia trophozoite viability; in the data active = activity change below about -80%; inconclusive = between about -30% and that limit;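 note: parasites exposed to compound for two days anaerobically before the ATP read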
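Trophozoites 100 cells/well + cpd; 48 hrs, 37 deg C, anaerobic. ATPLite 1-Step added, 15-30 min RT, luminescence read (ATP-based viability).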
TGFb inhibitor: qHTS for Inhibitors of TGF-b; HepG2 CAGA-GFP TGF-b/SMAD3 reporter, GFP fluorescence, 18 h; TGF-beta stimulated, 500 pg/mL final; Potency, µM (highest dose often 46.1 µM), usual class: inhibitors; 1.2% of 410,000 active; AID 588855, 2011; note: nearly all actives have a fitted effect of over 65% in size
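Cell-based qHTS in HEPG2 carrying a CAGA-GFP Smad reporter; compounds added before 500 pg/mL final TGF-beta, 18 h incubation at 37 degrees C, GFP fluorescence quantified per cell by imaging cytometry.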
HepG2 viability: qHTS for Inhibitors of TGF-b: Cytotox Counterscreen; HepG2 CAGA-GFP viability, ATP luminescence, 18 h; Potency, µM (highest dose often 46.1 µM), usual class: cytotoxic; 0.76% of 410,000 active
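CellTiter-Glo luminescence gave cytotoxicity after 18 hours at 37 degrees C. The cells were HepG2 CAGA-GFP in 1% FBS DMEM, stimulated with 500 pg/mL TGF-beta after compound addition. %Activity was normalised to no-cell wells (complete cell-killing) and DMSO (no toxicity), and curves were fitted and classified.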
A number is an active result; 0 = inactive; ? = inconclusive; - = no result shown; ! = not active in a repeat; [ ] = dose if it differs, or a comment. Unless noted, calls come from the whole dose curve; as a rule, active = well fitted curve in the direction sought with a large enough effect; inconclusive = small, poorly fitted or top-dose-only effect, or another doubt; inactive = no such curve, though single readings can be large; an effect the other way counts as inactive or inconclusive.

SMILES	HT1080 IDH1KD tx	HT1080-NT tox	IL-1B inflam inh	Giardia killer	TGFb inhibitor	HepG2 viability
Nc1nc(Nc2ccccc2F)nc(NCCO)c1[N+](=O)[O-]	0	0	0	0	0	0
O=C(CC1NCCc2ccccc21)Nc1ccccc1 (stereo not given)	0	0	0	0	0	0
CC(C)(C)c1ccc(OCCSc2nc3ccccc3n2CC(=O)O)cc1	0	0	0	0	0	0
CN1CCN(c2ccc(NC(=O)COc3ccccc3Cl)cc2)CC1	0	0	?	0	0	0
CCn1cc(C(=O)N2CCN(c3ccccc3)CC2)c(=O)c2cc(S(=O)(=O)N(C)C)ccc21	-	-	-	-	0	0
COc1ccccc1NC1=C(N2CCCCC2)C(=O)c2ccccc2C1=O	?	4.6µM	?	0	?	16µM
C=CCC[C@H](Cc1ccc(F)cc1)C(=O)OC[C@H](Cc1c[nH]c2ccccc12)NC(=O)[C@H](CC=C)CC(=O)NCCO	0	0	?	0	?	0
CCn1cc(CNC(=O)c2ccc(C)s2)cn1	0	0	0	0	0	0
CCN(CC)CCCN(C(=O)c1ccc(Br)cc1)c1nc(-c2ccc(OC)cc2)cs1	?	?	-81.5	0	?	0
O=C(CNc1cccc(S(=O)(=O)N2CCCCC2)c1)Nc1cccc(F)c1	0	?	0	0	?	0
Cc1cc(C)cc(C(O)c2ncc(-c3ccccc3Cl)[nH]2)c1 (stereo not given)	21µM	?	0	-	?	0
O=C1CCC(C(=O)OCC(=O)c2ccccc2)N1 (stereo not given)	0	0	0	0	?	0
C=CCN1c2ccccc2[C@]23C[C@@H](C(=O)OC)N(C(=O)c4ccc(Br)cc4)C2=NC(C(=O)OC)=C(C(=O)OC)[C@H]13	?	18.4µM	0	0	20µM	0
CCN1Cc2c(/C=C/c3ccccc3)nc3ccc(OC)cc3c2N(c2cccc(Cl)c2)C1	?	?	-84	0	?	0
COCCNC(=S)N/N=C(\C)c1ccc(Cl)s1	0	?	-96.1	0	?	0
O=S(=O)(NCc1ccccc1)c1ccc2[nH]c3c(c2c1)CCCCC3	-	-	-	-	?	0
Nc1cc2c(cc1N)-c1ccccc1C2	0	0	-52	0	0	0
COc1ccc(Cl)c2c1[nH]c1nc(SCc3ccccn3)nnc12	0	0	-82	0	?	0
CCCCc1c(-c2ccccc2OC)ncn1C1CCCC1	?	?	0	-	-	-
C=CCC[C@H](Cc1ccc(F)cc1)C(=O)OC[C@@H](Cc1c[nH]c2ccccc12)NC(=O)[C@@H](CC=C)CC(=O)N(CCO)Cc1ccccc1	?	?	-62	0	?	0
CCCN1CCC(=NNc2ccc(S(=O)(=O)N(CC)CC)cc2[N+](=O)[O-])CC1	5.8µM	8.2µM	0	0	?	0
CCc1ccc(NC(=O)CSC2=C(C#N)C(c3ccco3)C3=C(CCCC3=O)N2)cc1 (stereo not given)	?	0	-90	0	0	0
CC1CCCN(CCCOc2ccccc2-c2ccccc2)C1 (stereo not given)	?	?	-81.6	0	?	0
Cc1ccc2c(c1)N(C(=O)N1CCC(C(=O)NCCc3ccccc3)CC1)CC(C)O2 (stereo not given)	-	-	-	-	?	0
Cc1ccc(NC(=O)CC2Nc3cccc4cccc(c34)NC2=O)cc1 (stereo not given)	-	-	-	-	11µM	0
SMILES	HT1080 IDH1KD tx	HT1080-NT tox	IL-1B inflam inh	Giardia killer	TGFb inhibitor	HepG2 viability
CCN(CC(=O)Nc1cc(S(=O)(=O)N2CCOCC2)ccc1Cl)Cc1ccccc1	0	0	-58	0	?	0
C=CCNC(=O)c1c(Cl)cccc1Cl	0	0	0	0	?	0
COC(=O)C(Cc1c[nH]c2ccccc12)NC(C)=O (stereo not given)	0	0	0	0	0	0
O=S(=O)(NCc1cccs1)c1ccc(Br)cc1	0	0	0	0	0	0
c1ccc(Nc2nc(N3CCOCC3)nc(N3CCOCC3)n2)cc1	0	0	-	0	0	0
O=C(CCl)N=c1sccn1Cc1cccc2ccccc12	18µM	?	-102	0	?	0
CCOc1ccc(CCN2C(=O)C(=O)N([C@@H](CC(C)C)CN3CCC[C@@H]3CN3C(=O)C(=O)NC[C@@H]3Cc3ccccc3)C[C@@H]2Cc2ccc(O)cc2)cc1	0	0	-52.4	?	?	0
c1ccc(CSc2nc3ccccc3[nH]2)cc1	0	0	0	0	0	0
CCOc1ccc(S(=O)(=O)N2CCOCC2)cc1NC(=O)CSCc1ccc(C)cc1	?	8.2µM	0	0	0	0
c1c2c(cc3sc(N4CCCCC4)nc13)OCO2	0	?	0	0	?	10µM
COc1cc2c(cc1OC)CN(C(=O)CSc1ccccc1C)CC2	0	0	-60	0	0	0
CCOc1ccc(N(C(=O)CNS(=O)(=O)c2ccccc2)C(CC)C(=O)NCc2ccco2)cc1 (stereo not given)	0	0	0	0	0	0
O=c1c2cn[nH]c2nc(SCc2c(F)cccc2F)n1-c1ccc(Cl)cc1	?	0	-74	0	16µM!	0
Cc1nc(Nc2cnc(/C=C/c3cc(C(=O)Nc4cccc(C(F)(F)F)c4)ccc3C)cn2)cc(N2CCNCC2)n1	?	?	-97	0	?	0
COc1ccc(CCN2C(=O)c3[nH]nc(-c4ccccc4O)c3C2c2cccc(OC)c2)cc1 (stereo not given)	-	-	-	-	?	0
COC(=O)c1nc2n(n1)C(c1cccc(Cl)c1)C1=C(CCCC1=O)N2 (stereo not given)	0	0	0	0	0	0
O=[N+]([O-])c1ccc(Sc2nccn2Cc2ccccc2)c([N+](=O)[O-])c1	?	0	-108	0	?	0
O=C(CCl)NC(Cc1ccccc1)c1ccccc1 (stereo not given)	16µM	?	-95	0	0	0
COc1cc(OC)c(OC)cc1/C=C/c1ccnc2ccccc12	?	?	0	0	?	0
CCCCOc1ccc(C(=O)Nc2ccc(CN3CCOCC3)cc2)cc1	0	0	-61.6	0	0	0
COc1ccc(CNCCS(=O)(=O)NCc2ccc(OC)cc2)cc1	0	0	0	?	0	0
CCOc1ccc(S(=O)(=O)NCc2ccncc2)cc1	0	0	0	0	?	0
